Data as given in PubChem BioAssay AID1048 (The Scripps Research Institute Molecular Screening Center, 2008).
About 390 (0.39%) of roughly 99,000 compounds were called active. For the sample, actives were picked, then their nearest neighbours and some compounds at random. Unmarked numbers belong to inactive results. No stated cut-off is given here; in the data, active means TR-FRET ratio above about 2000; inactive means the rest.

assay: signal artefacts in PPARgamma/SRC-3 readout – biochemical, TR-FRET ratio, artefact control for PPARgamma SRC-3 recruitment agonists (AID 1048); conditions: TR-FRET artefact counter-screen, PPARgamma/SRC-3 format; at 8 µM; hits give high values

Compound | TR-FRET ratio
CC1Cc2ccccc2N1C(=O)CSc1nnc(-c2ccc(S(=O)(=O)N3CCCC3)cc2)n1C (stereo not given) | 1610
CCOC(=O)c1c(NC(=O)C(C)Sc2c[nH]c3ccccc23)sc2c1CCC2 (stereo not given) | 3480 (active)
COc1ccc(CN2CCCC(CNC(=O)c3ccc(F)cc3)C2)cc1OC (stereo not given) | 1700
COc1ccc(C(=O)NNC(=S)NC(=O)c2ccccc2[N+](=O)[O-])cc1 | 1550
CN1CCN(c2ccc(S(=O)(=O)N3CCCCC3)cc2NC(=O)Cc2ccccc2F)CC1 | 1600
CCOc1ccc(CCNC(=O)CSc2cc(=O)n(C)c3ccc(Cl)cc23)cc1OCC | 1800
CC(Sc1cccc[n+]1[O-])C(=O)Nc1cccc(S(=O)(=O)N2CCOCC2)c1 (stereo not given) | 1620
O=C(CSc1ccc(-c2cccs2)nn1)Nc1ccccc1F | 1640
Cc1nc(N2CCN(c3ccccn3)CC2)c2c(C)c(C(=O)Nc3ccc(F)cc3)sc2n1 | 1960
CCc1nccn1S(=O)(=O)c1cccc([N+](=O)[O-])c1 | 1700
Cc1nc(N2CCOCC2)c2c(C)c(C(=O)Nc3ccc(C(F)(F)F)cc3)sc2n1 | 1750
CCc1cc(CNC(=O)CC2C(=O)NCCN2CC2CCCCC2)on1 (stereo not given) | 1630
COc1ccc(C2(CNC(=O)Cc3ccc(OC)c(OC)c3)CCCC2)cc1 | 1430
COc1cccc(OC)c1C(=O)NC(=S)Nc1ccc(N2CCOCC2)c(Cl)c1 | 1350
CC/C(Cc1ccccc1)=N/NC(=O)CCn1nnc2ccccc21 | 1860
O=C(COC(=O)c1c2c(nc3ccccc13)/C(=C\c1cccs1)CCC2)Nc1ccccc1Cl | 1790
CSCC(=O)N1CCCC(C(=O)c2cc(F)ccc2F)C1 (stereo not given) | 1400
O=C(COC(=O)c1ccccc1F)Nc1cc(S(=O)(=O)N2CCOCC2)ccc1N1CCCC1 | 1600
Cc1cc(C(=O)NNC(=O)c2cccc(S(=O)(=O)N3CCOCC3)c2)c2ccccc2n1 | 1670
COc1cccc(CNC(=O)CCN2C(=S)NC(C)(C)CC2C)c1 (stereo not given) | 1480
COc1cccc(NC(=O)CC(c2ccc(OC(C)C)cc2)c2ccccc2OC)c1 (stereo not given) | 1470
O=C(N/N=C/c1ccccn1)C12CC3CC(CC(C3)C1)C2 | 1520
CN(c1ccccc1)c1nc(N)c([N+](=O)[O-])c(NCc2ccco2)n1 | 1700
O=C(NCCCN1CCOCC1)c1ccc(N2CCCC2)c([N+](=O)[O-])c1 | 1590

Compound | TR-FRET ratio
O=C(Nc1ccc2ccccc2c1)/C(=C\c1ccc2c(c1)OCO2)NC(=O)c1ccco1 | 1560
Cc1cccc(C)c1NC(=O)C1(C)c2cccc[n+]2CC(=O)N1Cc1cccs1 (stereo not given) | 1340
Cc1ccc(S(=O)(=O)NCCC(=O)Nc2ccc(C)c(Cl)c2)cc1C | 1640
CC1COc2ccccc2N1C(=O)c1cccnc1Cl (stereo not given) | 1670
COc1ccc(C(=O)NNc2cc(C)nc(NNC(=O)c3ccc(OC)cc3)n2)cc1 | 1420
C/C(N)=C(/C#N)C(=O)COC(=O)CNS(=O)(=O)c1ccc(C)cc1 | 1640
CCCOc1ccc(N/C=C/C(=O)C(C)(C)C)cc1 | 1370
O=C(O)Cc1sc(-c2ccccc2)nc1-c1cccs1 | 2530 (active)
Cn1cnnc1Sc1ccc(CN2CCN(C3CCCC3)C(CCO)C2)o1 (stereo not given) | 1420
Cc1cccc(NC(=O)c2sc(-c3ccccc3)nc2-c2ccc([N+](=O)[O-])cc2)c1 | 1630
Cc1cccc2nc(CSc3nc4[nH]ncc4c(=O)n3-c3cccc(Cl)c3)cc(=O)n12 | 1540
Cc1ccc2nsnc2c1NC(=O)c1ccccc1[N+](=O)[O-] | 1630
COc1ccc(C(=O)CSc2nnc(-c3ccco3)o2)cc1 | 1800
O=C(CCC(=O)NNc1nc2ccccc2c2nc(-c3ccccc3)nn12)NCCCN1CCCC1=O | 1570
CC(=O)C1C(c2ccc(Cl)cc2)c2c(n[nH]c2C)CC1(C)O (stereo not given) | 1710
COn1c(-c2ccc(Cl)cc2Cl)nc2ncccc21 | 1970
CCOC(=O)C1C(c2ccc(Cl)cc2)NC(=S)NC1(O)C(F)(F)F (stereo not given) | 1580
Cc1ccc(S(=O)(=O)N(C)c2ccc(OCC(=O)NC3=NCCS3)cc2)cc1 | 1460
Cc1ccc(C(=O)NCC(=O)O)s1 | 1560
CCc1ccc(-n2c(SCc3cc(=O)n4cc(Br)ccc4n3)nc3[nH]ncc3c2=O)cc1 | 2480 (active)
Cc1ccc(OCC(=O)NNC(=S)NCc2ccccc2)cc1 | 1530
CC(C)c1nc(CNC(=O)CC2C(=O)NCCN2Cc2ccoc2)cs1 (stereo not given) | 1610
CCOC(=O)c1c(NC(=S)Nc2ccccc2C)sc2c1CCC2 | 1790
COc1ccc(S(=O)(=O)Nc2cccnc2)c(Cl)c1Cl | 1690

Compound | TR-FRET ratio
CCCN(CC(=O)Nc1ccc(C(N)=O)cc1)CC(=O)Nc1ccccc1C | 1400
CC(=O)Nc1ccccc1OC(C)C(=O)N1CCC(C)CC1 (stereo not given) | 1390
O=C(CC1SC(=Nc2ccccc2F)N(CCN2CCOCC2)C1=O)Nc1ccc(F)cc1F (stereo not given) | 1720
COc1ccc(C(=O)NNC(=O)c2cc(C)[nH]n2)cc1 | 1480
CC(=O)Nc1ccc(NC(=O)C(C)n2c3ccccc3c3nc(=O)cc(C)n32)cc1 (stereo not given) | 1620
COc1ccc(/C=N/NC(=O)c2ccccc2)cc1OS(=O)(=O)c1ccccc1 | 1630
CCN(C(=O)COC(=O)/C=C/c1nc2ccccc2s1)C1CCS(=O)(=O)C1 (stereo not given) | 1560
O=C(CCN1CCCCC1)N=Nc1c(O)[nH]c2ccccc12 | 1900
CCN(CCCNC(=O)CSc1cc(=O)n(C)c2cc(Cl)ccc12)Cc1ccccc1 | 2580 (active)
O=C(NCCOc1ccccc1F)Nc1ccc(Br)cc1 | 1530
CN(C)c1ccc(N/C=C/C(=O)C(F)(F)F)cc1 | 2070 (active)
COc1cc(/C=C/C(=O)O)cc(S(=O)(=O)Nc2ccccc2SC)c1OC | 1430
Cc1cccc(OCc2ccc(C(=O)Nc3ccc(F)cc3)cc2)c1 | 1440
Cc1ccccc1-c1n[nH]c(=S)n1/N=C/c1ccc(-c2ccccc2Br)o1 | 2150 (active)
Cn1c(=O)cc(SCC(=O)N2CCCC2)c2cc(Cl)ccc21 | 3460 (active)
CN(Cc1ccccn1)Cc1nc(-c2ccc(Cl)cc2)no1 | 1430
CCC(=O)Nc1sc(C(=O)Nc2ccccc2)c(C)c1C(=O)OC | 1430
S=c1[nH]nc(COc2ccccc2)n1-c1ccccc1 | 1490
OCC1(CCc2ccccc2)CCN(Cc2ccc3nsnc3c2)CC1 | 2140 (active)
O=C(c1ccccc1Cl)N(Cc1ccccc1F)N1C(=O)CCCC1=O | 1570
Cc1ccc(NC(=O)NNC(=O)c2sccc2-n2cccc2)cc1 | 1310
O=C(CSc1cccc[n+]1[O-])NCCCc1ccccc1 | 1360
CCN(CC)CC(=O)Nc1sc2c(c1C(=O)c1ccccc1C)CCC2 | 1510
COc1ccc2cc(CCl)c(Cl)nc2c1 | 1710

Compound | TR-FRET ratio
CCc1ccc(NC(=O)CC2C(=O)NCCN2C(=S)Nc2ccccc2)cc1 (stereo not given) | 1500
CCN(CC)CCNc1nc(-c2ccc(OC(F)F)cc2)c(C)s1 | 1480
CCCCOc1ccc(N(CC(=O)NC(C)C)C(=O)CCC(=O)Nc2ccccn2)cc1 | 1760
CN(C)c1ccc(/C=N/Nc2cc(N3CCOCC3)nc(N3CCOCC3)n2)cc1 | 2070 (active)
CC(=O)c1ccc(S(=O)(=O)Nc2ccc(C(=O)NCC(c3ccccc3)N(C)C)cc2)cc1 (stereo not given) | 1580
N/C(Cc1ccc([N+](=O)[O-])cc1)=N\OC(=O)C1CCCCC1 | 1640
CCN(C(=O)COC(=O)c1cc(NS(=O)(=O)c2ccc(Cl)c([N+](=O)[O-])c2)ccc1O)C1CCCCC1 | 1460
Fc1ccc(COc2cccc(-c3n[nH]c(=S)o3)c2)cc1 | 2970 (active)
O=S(=O)(NC1CC1)c1ccc2c3c(cccc13)CC2 | 1560
Cc1c(Cl)c([N+](=O)[O-])nn1CC(=O)NCC1CCCO1 (stereo not given) | 1690
O=C(NCc1ccc(F)cc1)C(c1ccccc1)N(C(=O)c1csnn1)C1CC1 (stereo not given) | 1460
Cc1ccc(Cl)cc1N1CCN(C(=O)c2cccc3c(=O)c(C)c(-c4ccccc4)oc23)CC1 | 1350
O=C(Nc1c2c(nc3ccccc13)CCCC2)c1ccccc1Br | 1760
Cc1cccc(Nc2nc3c(S(=O)(=O)c4ccccc4)nnn3c3ccccc23)c1C | 1540
CC(C)(C)NC(=O)COC(=O)c1cc(Cl)ccc1[N+](=O)[O-] | 1550
CCOc1ccc(NC(=O)CSc2ncnc3c2sc2ccccc23)cc1 | 3140 (active)
COc1ccc(N2CCN(C(=O)CNS(=O)(=O)c3ccc(C)c(C)c3)CC2)cc1 | 1450
CCOC(=O)c1ccc(NC(=O)c2cc(=O)[nH]c3ccccc23)cc1 | 1550
O=C(COC(=O)c1c2c(nc3ccccc13)CCCC2)c1ccc(Br)s1 | 4220 (active)
O=C(N1CCCCC1)N1CCN(C(=O)N2CCCCC2)CC1 | 1530
Cc1c(C(N)=O)sc2ncn(CCOc3ccccc3)c(=O)c12 | 1550
O=C(NCc1cccs1)c1cc(-c2ccccn2)nc2ccc(Br)cc12 | 2270 (active)
CCOC(=O)N/N=C/c1cccnc1 | 1540
